Results taken from the supplement of paper PMC3334620.
The full ranking holds about 33,000 sequences; the median of “E-score (-0.5 to 0.5)” is about -0.021, and the highest 2% start at about 0.32. This is one part of a sample in which the highest values are shown more often than they occur.

biological target: T1, Zap1 (UniProt P47043); assay: PBM E-score (8-mer binding enrichment) (E-score (-0.5 to 0.5)); higher = stronger / more preferred TF binding; details: protein concentration: 200 nM; construct: GST-full length
T1 sequence: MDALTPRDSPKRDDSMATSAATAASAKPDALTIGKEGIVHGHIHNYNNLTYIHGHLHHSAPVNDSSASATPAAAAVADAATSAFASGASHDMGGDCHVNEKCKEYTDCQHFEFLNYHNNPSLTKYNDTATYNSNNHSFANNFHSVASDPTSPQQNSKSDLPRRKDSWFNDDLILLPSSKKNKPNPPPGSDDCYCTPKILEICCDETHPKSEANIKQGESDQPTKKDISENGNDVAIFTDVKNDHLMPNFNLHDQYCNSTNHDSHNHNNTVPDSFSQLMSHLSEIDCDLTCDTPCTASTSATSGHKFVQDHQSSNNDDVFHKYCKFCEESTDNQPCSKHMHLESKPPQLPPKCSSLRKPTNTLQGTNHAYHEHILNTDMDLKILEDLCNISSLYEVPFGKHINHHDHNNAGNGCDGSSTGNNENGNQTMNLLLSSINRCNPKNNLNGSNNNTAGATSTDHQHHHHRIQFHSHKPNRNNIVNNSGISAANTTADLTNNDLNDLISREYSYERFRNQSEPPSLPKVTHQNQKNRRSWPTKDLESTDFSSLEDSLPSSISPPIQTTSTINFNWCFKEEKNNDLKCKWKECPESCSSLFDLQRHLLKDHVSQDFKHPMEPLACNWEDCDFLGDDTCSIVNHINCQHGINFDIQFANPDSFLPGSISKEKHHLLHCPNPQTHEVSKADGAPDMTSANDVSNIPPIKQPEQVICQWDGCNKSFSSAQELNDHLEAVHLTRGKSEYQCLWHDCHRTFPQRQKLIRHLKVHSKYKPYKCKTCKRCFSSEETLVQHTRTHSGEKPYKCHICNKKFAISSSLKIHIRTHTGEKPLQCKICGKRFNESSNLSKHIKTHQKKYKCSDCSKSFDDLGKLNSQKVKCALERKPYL
Procedure, shortened: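 Yeast transcription factors carrying a GST tag, as full-length proteins or DNA-binding domains, were produced by PURExpress in vitro transcription/translation. About 100-200 nM protein was applied to universal all-10-mer Agilent arrays, double-stranded by primer extension on fresh or once-stripped slides. Bound protein was detected with fluorescent anti-GST, and scans were normalised with masliner. The Universal PBM Analysis Suite gave each ungapped eight-base word, pooled with its reverse complement, an E-score, a modified Wilcoxon-Mann-Whitney statistic.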

Sequence	PBM E-score
GATAGCTA	-0.298
CCTTCATA	0.102
CTTCCCAA	-0.213
AGTCCTCC	-0.144
ACCCTGGC	0.183
AGGGACTA	-0.104
CGCAACTA	0.162
AGGGGTCA	0.438
CAGTACTG	-0.118
CGGCGTTA	0.0618
GATAACCA	0.426
GACCCTAA	0.433
TCGTTACA	-0.024
ACCTTGGA	0.195
CATAACAA	0.179
GGGTTAAC	0.403
GCCAACAA	0.192
AGTTAACC	0.289
AGGGTACA	0.337
GATTAACC	0.173
ACCCTTGA	0.383
AGTTGTTA	0.161

Sequence	PBM E-score
GACCCACC	0.245
CTGACCCC	0.12
ATGGGGTA	0.326
CGCCAGCG	-0.255
CCCAAAGG	0.23
CCGGAGGA	-0.228
CCGAGACC	0.197
AGGCCTTG	-0.0709
GTTGGGAA	0.0568
GAGAGCAA	-0.227
AGATAGGG	-0.0822
GTTGGTTA	0.316
CTTACTTC	0.00964
AAACCATA	0.202
GGGTACCC	0.469
CCACAGCC	-0.17
GGTGGTTA	0.433
CGTTGGCC	-0.138
CAGGGTCC	0.14
AGCAATGG	-0.133
CTACCCTA	0.291
ACCCTTGC	0.381

Sequence	PBM E-score
AGGTAACC	0.441
AACCCGGG	0.324
ATTTCTCG	0.176
ATCTGCTG	-0.184
AAGTTGTA	0.112
AGGTTAAA	0.376
AACAGGCG	-0.32
ATAAAGCA	-0.0384
TCAACCAA	0.118
GGGTTTAC	0.316
AGGTTAAT	0.315
CGTCTAGC	-0.21
ACGTACCG	-0.111
AACAGGGA	0.044
CAGCGACA	-0.0507
CACGGGGA	-0.219
GCCTACTA	-0.0183
ATCAGTAC	-0.0201
GCCCTTGA	0.00462
TACAACCA	0.319
TATACATA	0.106
CCTTTCTA	0.121

Sequence	PBM E-score
CCGGGTAA	0.246
CAGTTATC	0.0632
AGGTAACA	0.344
CGGGTCCC	-0.116
ACGGTGAC	-0.0408
AAGCGTTA	-0.0244
CTTGACCC	0.311
CCGGTACG	-0.136
CCCCTACG	-0.117
TACCCAGA	0.265
CGGCTCGA	-0.172
ACCACCCG	0.184
ACGGGGTC	0.218
CGTTGGTC	-0.0765
AGCGGTTC	0.164
ATAACCTG	0.412
CGGGGTAC	0.316
CCGGACCG	-0.129
CTAGGTAC	0.115
CCCCACGC	-0.0232
CATCAGCG	-0.182
